Assay results taken from PubChem BioAssay (NCATS).
Records with an inconclusive call do not appear. A call without a number means that no potency is given here. Unmarked numbers belong to inactive results. Activity calls are given as the source filed them. The call rests on the fitted dose curve; in most records, active means well fitted curve in the direction sought with a large enough effect; inconclusive means small, poorly fitted or top-dose-only effect, or another doubt; inactive means no such curve, though single readings can be large; an effect the other way counts as inactive or inconclusive.

Key:
[1] = system: JEG-3; assay: Primary qHTS to identify gynecologic anti-cancer compounds using libraries of approved drugs and bioactive compounds (AID 1345084); details: Gynecologic cancer cell panel viability, ATPlite luminescence, 48 h; series mostly up to 57.5 µM; further: nearly all actives have a fitted effect of over 55% in size
In short: (§1)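 Five-point cytotoxicity, 48 h drug exposure at 37 C, 5% CO2, on cells seeded 16 h beforehand. ATP content read by ATPlite luminescence.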

[2] = system: OV90; assay: as above; details: Gynecologic cancer cell panel viability, ATPlite luminescence, 48 h; series mostly up to 57.5 µM
In short: as §1

[3] = system: PA-1; assay: as above; details: Gynecologic cancer cell panel viability, ATPlite luminescence, 48 h; series mostly up to 57.5 µM
In short: as §1

[4] = system: SKOV3; assay: as above; details: Gynecologic cancer cell panel viability, ATPlite luminescence, 48 h; series mostly up to 57.5 µM
In short: as §1

[5] = system: Tov-21-G; assay: as above; details: Gynecologic cancer cell panel viability, ATPlite luminescence, 48 h; series mostly up to 57.5 µM
In short: as §1

[6] = system: Tov112D; assay: as above; details: Gynecologic cancer cell panel viability, ATPlite luminescence, 48 h; series mostly up to 57.5 µM
In short: as §1

[7] = Drug repurposing screens with cells derived from glioblastoma tumor samples (AID 1345199); details: GBM patient neurospheres viability, ATP luminescence, 48 h; further: nearly all actives have a fitted effect of over 40% in size
In short: (§2)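 Primary testing used CD133+ neurospheres from four GBM patients, seven concentrations, 48 h exposure and ATP-based viability; confirmation added three slower-growing patient lines.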

[8] = system: astro; assay: as above; details: viability, ATP luminescence, 48 h; series mostly up to 45.9 µM
In short: as §2

[9] = at 45.9 µM (top of the series), tumour line B
[10] = at 45.9 µM (top of the series), tumour line D
[11] = at 46 µM (top of the series), tumour line A
[12] = at 46.1 µM (top of the series), tumour line C
[13] = at 20 µM (top of the series), tumour line C
[14] = at 21.2 µM (top of the series), tumour line B
[15] = at 21.2 µM (top of the series), tumour line D
[16] = at 21.3 µM (top of the series), tumour line A
Potency means the concentration at half of the fitted maximal effect.

OCC(O)CS (configuration not stated)
outcome [1]: inactive | Potency [2]: inactive | outcome [3]: inactive | outcome [4]: inactive | outcome [5]: inactive | outcome [6]: inactive | activity, negative = cell killing [7, 9]: -7.05% | activity, negative = cell killing [7, 10]: -1.81% | activity, negative = cell killing [7, 11]: -9.33% | activity, negative = cell killing [7, 12]: -1.31% | outcome [8]: inactive

CCCCCCCC(=O)OCC(O)CO (configuration not stated)
outcome [1]: inactive | Potency [2]: 3.55 µM (active) | outcome [3]: inactive | outcome [4]: inactive | outcome [5]: inactive | outcome [6]: inactive | activity, negative = cell killing [7, 9]: -0.0604% | activity, negative = cell killing [7, 10]: -12.6% | activity, negative = cell killing [7, 11]: -23.4% | activity, negative = cell killing [7, 12]: -3.44% | outcome [8]: inactive

CC(C(=O)O)c1ccc2c(c1)Cc1cccnc1O2 (configuration not stated)
outcome [1]: inactive | Potency [2]: inactive | outcome [3]: inactive | outcome [4]: inactive | outcome [5]: inactive | outcome [6]: inactive | activity, negative = cell killing [7, 9]: 1.78% | activity, negative = cell killing [7, 10]: -8.91% | activity, negative = cell killing [7, 11]: -13.1% | activity, negative = cell killing [7, 12]: -25.1% | outcome [8]: inactive

O=C(/C=C/c1ccc(O)c(O)c1)O[C@@H]1C[C@@](OC(=O)/C=C/c2ccc(O)c(O)c2)(C(=O)O)C[C@@H](O)[C@@H]1O
outcome [1]: inactive | Potency [2]: inactive | outcome [3]: inactive | outcome [4]: inactive | outcome [5]: inactive | outcome [6]: inactive | activity, negative = cell killing [7, 9]: 1.43% | activity, negative = cell killing [7, 10]: -4.97% | activity, negative = cell killing [7, 12]: -11.7% | Potency ([7]; tumour line A): 28.2 µM (active) | outcome [8]: inactive

CCOC(=O)[C@H](CCc1ccccc1)N[C@@H](C)C(=O)N1CCC[C@H]1C(=O)O
outcome [1]: inactive | Potency [2]: inactive | outcome [3]: inactive | outcome [4]: inactive | outcome [5]: inactive | outcome [6]: inactive | activity, negative = cell killing [7, 9]: -10.1% | activity, negative = cell killing [7, 10]: -16.5% | activity, negative = cell killing [7, 11]: -13.8% | activity, negative = cell killing [7, 12]: -21.6% | outcome [8]: inactive

CCCCC1(COC(=O)CCC(=O)O)C(=O)N(c2ccccc2)N(c2ccccc2)C1=O
outcome [1]: inactive | Potency [2]: inactive | outcome [3]: inactive | outcome [4]: inactive | outcome [5]: inactive | outcome [6]: inactive | activity, negative = cell killing [7, 13]: -5.58% | activity, negative = cell killing [7, 14]: -15.2% | activity, negative = cell killing [7, 15]: -10.8% | activity, negative = cell killing [7, 16]: -29.7% | outcome [8]: inactive

NC(=O)CC[C@@H](N)C(=O)O
outcome [1]: inactive | Potency [2]: inactive | outcome [3]: inactive | outcome [4]: inactive | outcome [5]: inactive | outcome [6]: inactive | activity, negative = cell killing [7, 9]: -5.88% | activity, negative = cell killing [7, 10]: 12.3% | activity, negative = cell killing [7, 11]: 4.73% | activity, negative = cell killing [7, 12]: 1.46% | outcome [8]: inactive

NC(N)=NCCN1CCCCCCC1
activity change, negative = cytotoxicity [1]: -3.39% [at 0.462 µM] | activity change, negative = cytotoxicity [2]: -3.97% [at 0.462 µM] | activity change, negative = cytotoxicity [3]: 8.5% [at 0.462 µM] | activity change, negative = cytotoxicity [4]: 6.07% [at 0.462 µM] | activity change, negative = cytotoxicity [5]: 1.66% [at 0.462 µM] | activity change, negative = cytotoxicity [6]: 3.26% [at 0.462 µM] | activity, negative = cell killing [7, 13]: -8.56% | activity, negative = cell killing [7, 14]: -5.86% | activity, negative = cell killing [7, 15]: 12.5% | activity, negative = cell killing [7, 16]: -16.2% | outcome [8]: inactive

CCc1nnc(NS(=O)(=O)c2ccc(N)cc2)s1
outcome [1]: inactive | Potency [2]: inactive | outcome [3]: inactive | outcome [4]: inactive | outcome [5]: inactive | outcome [6]: inactive | activity, negative = cell killing [7, 9]: -21.8% | activity, negative = cell killing [7, 10]: -9.53% | activity, negative = cell killing [7, 11]: -28.8% | activity, negative = cell killing [7, 12]: -20.9% | outcome [8]: inactive

COC(=O)N/N=C/c1c[n+]([O-])c2ccccc2[n+]1[O-]
outcome [1]: inactive | Potency [2]: inactive | outcome [3]: inactive | outcome [4]: inactive | outcome [5]: inactive | outcome [6]: inactive | activity, negative = cell killing [7, 9]: 3.32% | activity, negative = cell killing [7, 10]: -10.1% | activity, negative = cell killing [7, 11]: -9.78% | activity, negative = cell killing [7, 12]: 2.7% | outcome [8]: inactive

COc1ccccc1Oc1c(NS(=O)(=O)c2ccc(C(C)(C)C)cc2)nc(-c2ncccn2)nc1OCCO
outcome [1]: inactive | Potency [2]: inactive | outcome [3]: inactive | outcome [4]: inactive | outcome [5]: inactive | outcome [6]: inactive | activity, negative = cell killing [7, 9]: -11.9% | activity, negative = cell killing [7, 10]: -7.18% | activity, negative = cell killing [7, 11]: -57.2% | activity, negative = cell killing [7, 12]: -29.9% | outcome [8]: inactive

CC(=O)NCc1c(I)c(NC(C)=O)c(I)c(C(=O)O)c1I
outcome [1]: inactive | Potency [2]: inactive | outcome [3]: inactive | outcome [4]: inactive | outcome [5]: inactive | outcome [6]: inactive | activity, negative = cell killing [7, 9]: -9.68% | activity, negative = cell killing [7, 10]: -11.6% | activity, negative = cell killing [7, 11]: -20.1% | activity, negative = cell killing [7, 12]: -11.1% | outcome [8]: inactive

O=C(NCC(O)CO)c1c(I)c(C(=O)NCC(O)CO)c(I)c(N(CCO)C(=O)CO)c1I (configuration not stated)
outcome [1]: inactive | Potency [2]: inactive | outcome [3]: inactive | outcome [4]: inactive | outcome [5]: inactive | outcome [6]: inactive | activity, negative = cell killing [7, 13]: -7.07% | activity, negative = cell killing [7, 14]: -9.85% | activity, negative = cell killing [7, 15]: 1% | activity, negative = cell killing [7, 16]: -9.08% | outcome [8]: inactive

COc1nccnc1NS(=O)(=O)c1ccc(N)cc1
outcome [1]: inactive | Potency [2]: inactive | outcome [3]: inactive | outcome [4]: inactive | outcome [5]: inactive | outcome [6]: inactive | activity, negative = cell killing [7, 9]: 0.463% | activity, negative = cell killing [7, 10]: -17.5% | activity, negative = cell killing [7, 11]: -24.3% | activity, negative = cell killing [7, 12]: -3.06% | outcome [8]: inactive

CN1C(C)(C)CCCC1(C)C
outcome [1]: inactive | Potency [2]: inactive | outcome [3]: inactive | outcome [4]: inactive | outcome [5]: inactive | outcome [6]: inactive | activity, negative = cell killing [7, 9]: -6.99% | activity, negative = cell killing [7, 10]: 3.96% | activity, negative = cell killing [7, 11]: -29.4% | activity, negative = cell killing [7, 12]: -8.74% | outcome [8]: inactive

COc1ccc(C(=O)N2CCN(CC(=O)N3CCOCC3)CC2)cc1
outcome [1]: inactive | Potency [2]: inactive | outcome [3]: inactive | outcome [4]: inactive | outcome [5]: inactive | outcome [6]: inactive | activity, negative = cell killing [7, 9]: -0.665% | activity, negative = cell killing [7, 10]: -14.5% | activity, negative = cell killing [7, 11]: -23.3% | activity, negative = cell killing [7, 12]: -11.4% | outcome [8]: inactive

CC(C)CCOC(=O)c1ccc(N(C)C)cc1
outcome [1]: inactive | Potency [2]: inactive | outcome [3]: inactive | outcome [4]: inactive | outcome [5]: inactive | outcome [6]: inactive | activity, negative = cell killing [7, 9]: -5.37% | activity, negative = cell killing [7, 10]: -2.75% | activity, negative = cell killing [7, 11]: -50% | activity, negative = cell killing [7, 12]: -13.2% | outcome [8]: inactive
